Measurements: PubChem BioAssay (EPA / NIEHS)
Inconclusive results are not listed. Activity calls are given as the source filed them. Rule for the calls, unless noted: active = hit-call score of the fitted dose curve at least 0.9, where 1 is the maximum; inconclusive = response in the unintended direction; inactive = score below 0.9.

Columns and labels:
[1] = Tanguay_ZF_120hpf_MORT_legacy: (Legacy) Oregon State University Tanguay Lab 120 Hour Post-fertilization zebrafish Assay for Mortality (AID 2283633);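 for AC50: fitted as increase in binary mortality versus DMSO negative control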
Summary of the method: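 Brightfield scoring of embryo death (binary) at 24 and 120 hpf; static exposure 6–120 hpf, 28C, sealed and foil-covered. Pronase-dechorionated 5D wild-type larvae, single embryo per well. DMSO 0.64% v/v; trimethyltin chloride 5uM positive control.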

[2] = Tanguay_ZF_120hpf_YSE_legacy: (Legacy) Oregon State University Tanguay Lab 120 Hour Post-fertilization zebrafish Assay for Yolk Sac Edema (AID 2283634);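 for AC50: actives raise the incidence of yolk sac edema above the DMSO baseline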
Summary of the method: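 Binary brightfield scoring of yolk sac edema at 120 hpf; DMSO baseline, gain-of-signal fitting. Dechorionated 5D larvae, one per well, static exposure 6–120 hpf, 28C, 0.64% DMSO. Dead embryos not scored.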

[3] = Tanguay_ZF_120hpf_AXIS_legacy: (Legacy) Oregon State University Tanguay Lab 120 Hour Post-fertilization zebrafish Assay for Body Axis Malformation (AID 2283635);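 for AC50: potency for an increased fraction of larvae scored with body axis malformation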
Summary of the method: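 Embryos: 5D wild-type, pronase-dechorionated 4 hpf; static exposure 6–120 hpf, 28C, sealed, dark, 1 embryo/well, 0.64% DMSO. 120 hpf axis malformation scored present/absent; dead embryos excluded. Analysed as gain of signal vs DMSO.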

[4] = Tanguay_ZF_120hpf_EYE_legacy: (Legacy) Oregon State University Tanguay Lab 120 Hour Post-fertilization zebrafish Assay for Eye Malformation (AID 2283636)
Summary of the method: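 Dechorionated wild-type Tropical 5D zebrafish embryos were exposed statically from 6 hpf, one per well, to 120 hpf at 28C in sealed, foil-covered plates with 0.64% DMSO. Eye malformation was scored present/absent by brightfield microscopy against DMSO controls.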

[5] = Tanguay_ZF_120hpf_SNOU_legacy: (Legacy) Oregon State University Tanguay Lab 120 Hour Post-fertilization zebrafish Assay for Snout Malformation (AID 2283637)
Summary of the method: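 Tropical 5D wild-type zebrafish embryos, dechorionated with pronase at 4 hpf, were exposed singly from 6 hpf to 120 hpf statically at 28C in 0.64% DMSO. Snout malformation was scored present/absent by brightfield microscopy, fitted against DMSO.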

[6] = Tanguay_ZF_120hpf_JAW_legacy: (Legacy) Oregon State University Tanguay Lab 120 Hour Post-fertilization zebrafish Assay for Jaw Malformation (AID 2283638);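 for AC50: active means more embryos with jaw malformation than DMSO controls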
Summary of the method: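 Binary jaw-malformation calls at 120 hpf by brightfield imaging; DMSO (0.64% v/v) = baseline. Embryos: 5D wild-type, pronase-dechorionated, one per well from 6 hpf, static exposure, 28C, sealed, dark.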

[7] = Tanguay_ZF_120hpf_PE_legacy: (Legacy) Oregon State University Tanguay Lab 120 Hour Post-fertilization zebrafish Assay for Pericardial Edema (AID 2283640);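 for AC50: potency for increased incidence of pericardial edema versus DMSO baseline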
Summary of the method: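 Static waterborne exposure, 5D wild-type embryos, 28C, to 120 hpf; final DMSO 0.64% (vol/vol). Binary PE call at 120 hpf by brightfield; fitted upward vs DMSO baseline. 5uM trimethyltin chloride as positive control.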

[8] = Tanguay_ZF_120hpf_BRAI_legacy: (Legacy) Oregon State University Tanguay Lab 120 Hour Post-fertilization zebrafish Assay for Brain Malformation (AID 2283641)
Summary of the method: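 Read-out: binary brain morphology call at 120 hpf (brightfield), fitted in gain-of-signal direction vs DMSO. Wild-type Tropical 5D embryos, static exposure, 28C, 0.64% DMSO final; 5uM trimethyltin chloride as positive control.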

[9] = Tanguay_ZF_120hpf_SOMI_legacy: (Legacy) Oregon State University Tanguay Lab 120 Hour Post-fertilization zebrafish Assay for Somite Malformation (AID 2283647)
Summary of the method: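 Binary brightfield scoring of somite defects at 120 hpf in 5D wild-type larvae; one dechorionated embryo per well, static exposure from 6 hpf, 28C, sealed and dark. Final DMSO 0.64%; trimethyltin chloride 5uM positive control.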

[10] = Tanguay_ZF_120hpf_PFIN_legacy: (Legacy) Oregon State University Tanguay Lab 120 Hour Post-fertilization zebrafish Assay for Pectoral Fin Malformation (AID 2283648);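 note: each larva judged yes or no for fin defect by brightfield with dead larvae skipped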
Summary of the method: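 Tropical 5D wild-type embryos, dechorionated with pronase at 4 hpf, were placed singly in wells at 6 hpf and statically exposed until 120 hpf at 28C, sealed and dark, with 0.64% (vol/vol) final DMSO; pectoral fin malformation scored present/absent.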

[11] = TOX21_p53_BLA_p4_viability: Viability Assessment in the Tox21 HCT-116 p53 Agonism Beta-lactamase Assay, Phase 4 (AID 2283597);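 note: hits lower the luminescence signal meaning cytotoxicity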
Summary of the method: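 We seeded HCT116 p53 reporter cells at 4000/well and waited 5 h. We then added compounds in DMSO at a 217-fold dilution and incubated for 16 h. Viability was read as CellTiter-Glo luminescence after 30 min at RT.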

[12] = TOX21_p53_BLA_p5_viability: Viability Assessment in the Tox21 HCT-116 p53 Agonism Beta-lactamase Assay, Phase 5 (AID 2283600)
Summary of the method: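 Compounds, pinned from DMSO at 217-fold dilution, were left on the cells for 16 h. The viability endpoint was ATP content measured by CellTiter-Glo luminescence, where falling signal reflects cytotoxicity.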

[13] = Tanguay_ZF_120hpf_PIG_legacy: (Legacy) Oregon State University Tanguay Lab 120 Hour Post-fertilization zebrafish Assay for Pigmentation Malformation (AID 2283650)
Summary of the method: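 Tropical 5D wild-type zebrafish embryos, dechorionated with pronase at 4 hpf, were exposed singly from 6 hpf to 120 hpf statically at 28C in sealed, dark plates with 0.64% DMSO; pigmentation scored present/absent by brightfield microscopy, fitted against DMSO.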

[14] = Tanguay_ZF_120hpf_CIRC_legacy: (Legacy) Oregon State University Tanguay Lab 120 Hour Post-fertilization zebrafish Assay for Circulatory Malformation (AID 2283651)
Summary of the method: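 Read-out: presence or absence of circulatory malformation at 120 hpf, scored by brightfield microscopy, fitted in the gain-of-signal direction against DMSO baseline. Wild-type 5D larvae were exposed from 6 hpf after enzymatic chorion removal.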

[15] = target: Cellular tumor antigen p53 (Homo sapiens) (UniProt P04637); test: TOX21_p53_BLA_p5_ratio: Tox21 HCT-116 p53 Agonism Beta-lactamase Assay, Ratio, Phase 5 (AID 2283599)
Summary of the method: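 HCT-116 cells carrying a p53-inducible beta-lactamase reporter were seeded at 4000 cells/well and dosed after 5 h with compound in DMSO (217-fold dilution). After 16 h at 37C, CCF4-AM substrate was added for 2 h, and the 460/530 nm emission ratio was scored as gain-of-signal versus DMSO.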

[16] = target: Cellular tumor antigen p53 (Homo sapiens) (UniProt P04637); test: TOX21_p53_BLA_p4_ratio: Tox21 HCT-116 p53 Agonism Beta-lactamase Assay, Ratio, Phase 4 (AID 2283601)
Summary of the method: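 HCT116 cells carrying an inducible beta-lactamase reporter were plated at 4000 cells/well, rested 5 h, then exposed to compounds in DMSO (217-fold dilution) for 16 h at 37C. CCF4-AM substrate was loaded 2 h at room temperature; 460/530 nm emission ratio scored gain-of-signal versus DMSO.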

[17] = Tanguay_ZF_120hpf_OTIC_legacy: (Legacy) Oregon State University Tanguay Lab 120 Hour Post-fertilization zebrafish Assay for Otic Vesicle Malformation (AID 2283639)
Summary of the method: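 Embryos from 5D wild-type adults exposed in plates; DMSO 0.64% v/v final. Sealed, light-protected, 28C, static to 120 hpf. Otic vesicle malformation recorded as binary endpoint; gain-of-signal fitted vs DMSO.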

[18] = Tanguay_ZF_120hpf_CFIN_legacy: (Legacy) Oregon State University Tanguay Lab 120 Hour Post-fertilization zebrafish Assay for Caudal Fin Malformation (AID 2283649)
Summary of the method: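 Dechorionated 5D wild-type zebrafish, static exposure 6–120 hpf, 28C, sealed and dark, 0.64% v/v DMSO final. Binary fin-malformation call at 120 hpf, brightfield; gain of signal vs DMSO baseline.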

[19] = read-out: kallikrein-3 (KLK3), KLK3 (gene 354); test: LTEA_HepaRG_KLK3: Life Technologies and Expression Analysis (LTEA) Assay for kallikrein-3 (KLK3) using HepaRG (AID 2283652; active = hit-call score of the fitted dose curve at least 0.9, where 1 is the maximum; inactive = score below 0.9); details: mRNA level, 48 h; actives raise or lower the signal
Summary of the method: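 Differentiated human HepaRG cells in serum-free induction medium exposed 48 h in duplicate, eight-point half-log series from 100 uM in 0.5% DMSO. KLK3 mRNA by qRT-PCR, normalised to ACTB, GAPDH, POLR2A; bidirectional fit versus DMSO.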

Measured: AC50

Sequence of Cellular tumor antigen p53 (Homo sapiens) (P04637 whole entry, looked up): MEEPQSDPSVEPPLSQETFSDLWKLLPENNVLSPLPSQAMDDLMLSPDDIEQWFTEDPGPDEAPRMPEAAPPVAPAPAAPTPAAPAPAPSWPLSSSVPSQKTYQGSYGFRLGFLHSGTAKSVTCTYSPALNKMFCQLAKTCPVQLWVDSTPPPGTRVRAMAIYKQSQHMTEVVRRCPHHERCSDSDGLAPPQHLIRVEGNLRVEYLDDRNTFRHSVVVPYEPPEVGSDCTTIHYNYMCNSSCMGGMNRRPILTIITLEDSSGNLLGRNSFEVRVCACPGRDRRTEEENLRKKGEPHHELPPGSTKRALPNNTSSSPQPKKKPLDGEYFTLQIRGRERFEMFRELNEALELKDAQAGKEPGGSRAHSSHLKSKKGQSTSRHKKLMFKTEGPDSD

CCOc1cc(C(C)(C)C)ccc1C1COC(c2c(F)cccc2F)=N1 (configuration not stated)
inactive: [1] | [2] | [3] | [4] | [5] | [6] | [7] | [8] | [9] | [10]

CCCCC(O)(Cn1cncn1)c1ccc(Cl)cc1Cl (configuration not stated)
active: [11] 82 µM
not listed: [4] | [8] | [15] | [16] | [17] | [18] | [19]
inactive: all other assays above

COC(=O)NC(=S)Nc1ccccc1NC(=S)NC(=O)OC
active: [2] 47.7 µM | [5] 50.3 µM | [7] 52.6 µM
not listed: [8] | [11] | [14] | [18] | [19]
inactive: all other assays above

O=C(O)c1c(Cl)ccc2cc(Cl)cnc12
not listed: [8] | [9] | [11] | [12] | [14] | [15] | [16] | [19]
inactive: all other assays above

CC(C)=CC1C(C(=O)OCc2coc(Cc3ccccc3)c2)C1(C)C (configuration not stated)
not listed: [9] | [11] | [12] | [15] | [16] | [17] | [18] | [19]
inactive: all other assays above

COC(=O)NS(=O)(=O)c1ccc(N)cc1
not listed: [9] | [11] | [12] | [14] | [16] | [17] | [19]
inactive: all other assays above

CO/N=C(/C1=NOCCO1)c1ccccc1Oc1ncnc(Oc2ccccc2Cl)c1F
inactive: [11] | [12] | [2] | [4] | [6] | [8] | [9] | [10] | [14]
active: [1] 2.4 µM | [3] 5.15 µM | [7] 0.936 µM

Cc1nc(N(C)C)nc(OC(=O)N(C)C)c1C
not listed: [8] | [11] | [12] | [15] | [16] | [17] | [19]
inactive: all other assays above

CC(C)Nc1nc(Cl)nc(NC(C)C)n1
not listed: [11] | [12] | [13] | [15] | [17] | [18] | [19]
inactive: all other assays above

CS(=O)(=O)c1cc(C(F)(F)F)ccc1C(=O)c1cnoc1C1CC1
not listed: [8] | [15] | [16] | [17] | [18] | [19]
inactive: all other assays above

CCC(C)n1c(=O)[nH]c(C)c(Br)c1=O (configuration not stated)
not listed: [3] | [6] | [11] | [15] | [16]
inactive: all other assays above

CCCCC(C#N)(Cn1cncn1)c1ccc(Cl)cc1 (configuration not stated)
active: [2] 37.7 µM | [3] 56 µM | [4] 49.4 µM | [5] 48.6 µM | [6] 48 µM | [7] 46.8 µM | [10] 24.1 µM
inactive: [11] | [12] | [1] | [8] | [9] | [13] | [14]

CCOP(=S)(OCC)Oc1nc(Cl)n(C(C)C)n1
active: [2] 37.4 µM | [3] 14.4 µM
not listed: [11] | [12] | [15] | [17] | [18] | [19]
inactive: all other assays above

CCOc1nc(C(Cl)(Cl)Cl)ns1
not listed: [10] | [14] | [15] | [16] | [17] | [19]
inactive: all other assays above

CC(C)N1C(=O)c2ccccc2NS1(=O)=O
not listed: [2] | [13] | [15] | [16] | [17] | [18] | [19]
inactive: all other assays above

CCCC(=NOCC)C1=C(O)CC(CC(C)SCC)CC1=O (configuration not stated)
not listed: [12] | [15] | [16] | [17] | [19]
inactive: all other assays above

N#Cc1c(Cl)cccc1Cl
not listed: [11] | [12] | [15] | [16] | [17] | [19]
inactive: all other assays above

COP(=O)(OC)O/C(C)=C/C(=O)N(C)C
not listed: [11] | [12] | [15] | [18] | [19]
inactive: all other assays above

O=c1n(Cl)c(=O)n(Cl)c(=O)n1Cl
not listed: [4] | [5] | [9] | [11] | [15] | [16] | [17] | [19]
inactive: all other assays above
